This passage reports outcome and AC50 results from PubChem BioAssay (EPA / NIEHS).

Records with an inconclusive call do not appear. The source made the active and inactive calls. How the source made its calls: active means hit-call score of the fitted dose curve at least 0.9, where 1 is the maximum; inconclusive means response in the unintended direction; inactive means score below 0.9.

Assay [1] concerns the target Collagenase 3 (Homo sapiens) (UniProt P45452). Nature of the assay: NVS_ENZ_hMMP13: NovaScreen (NVS) Enzymatic Assay for human Matrix Metalloproteinase-13 (MMP13) (AID 2283182). The essentials:
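Recombinant MMP13 cleaving fluorescent substrate, cell-free, measured 1 h after dosing. Primary duplicate screen at 25 uM; actives tested in concentration-response up to 50 uM; loss of signal relative to DMSO.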

Assay [2] has as its target human MAP Kinase-Activated Protein Kinase 2 (MAPKAPK2), MAPKAPK2 (gene 9261) (UniProt P49137). Briefly: NVS_ENZ_hMAPKAPK2: NovaScreen (NVS) Enzymatic Assay for human MAP Kinase-Activated Protein Kinase 2 (MAPKAPK2) (AID 2283178). The method, then: (§1) NVS_ENZ_hMAPKAPK2 is a biochemical, single-readout assay that uses extracted gene-proteins in a cell-free assay. Measurements were taken 1 hour after chemical dosing in a 384-well plate.NVS_ENZ_hMAPKAPK2 is one of one assay component(s) measured or calculated from the NVS_ENZ_hMAPKAPK2 assay. It is designed to make measurements of enzyme activity, a form of enzyme reporter, as detected with fluorescence intensity signals by Fluorescence and electrophoretic mobility shift technology.Data from the assay component NVS_ENZ_hMAPKAPK2 was analyzed into 1 assay endpoint. This assay endpoint, NVS_ENZ_hMAPKAPK2, was analyzed in the positive analysis fitting direction relative to DMSO as the negative control and baseline of activity. Using a type of enzyme reporter, loss-of-signal activity can be used to understand changes in the enzymatic activity as they relate to the gene MAPKAPK2. Furthermore, this assay endpoint can be referred to as a primary readout, because this assay has produced multiple assay endpoints where this one serves a enzymatic activity function. To generalize the intended target to other relatable targets, this assay endpoint is annotated to the kinase intended target family, where the subfamily is serine/threonine kinase.
Binding assays used specific radioligands (tritiated, iodinated) with non-radioactive competitive displacement ligands in agonist or antagonist protocols (as indicated) and various reference compounds and inhibitors to titrate specific binding to receptors and transporters. Most enzyme assays (CYPs, kinases, phosphatases, proteases, HDACs) used recombinant protein and specific substrates (fluorescence mostly, some colorimetric and radioactive) and inhibitors, followed by a biochemical separation of substrate and product. All assays for the biochemical HTS were initially run in duplicate at a single concentration (10 uM for CYP450 assays and 25 uM for all others). […]

In assay [3] the target is human Matrix Metalloproteinase-2 (MMP2), MMP2 (gene 4313) (UniProt P08253). Briefly: NVS_ENZ_hMMP2: NovaScreen (NVS) Enzymatic Assay for human Matrix Metalloproteinase-2 (MMP2) (AID 2283184). Put shortly: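 Compounds first screened in duplicate at a single 25 uM, with actives followed up in concentration series. Recombinant human MMP2 cleaves a fluorogenic substrate; fluorescence taken at 1 h, inhibition fitted relative to DMSO.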

In assay [4] the target is Mitogen-activated protein kinase 3 (Homo sapiens) (UniProt P27361). Nature of the assay: NVS_ENZ_hMAPK3: NovaScreen (NVS) Enzymatic Assay for human Mitogen-Activated Protein Kinase 3 (MAPK 3) (AID 2283177). The essentials:
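Chemicals were first tested in duplicate at 25 uM, with hits re-run as concentration series (max 50 uM). Recombinant enzyme activity, measured 1 h post-dose in a cell-free format, was read by fluorescence/mobility shift relative to DMSO.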

The target of assay [5] is human Matrix Metalloproteinase-7 (MMP7), MMP7 (gene 4316) (UniProt P09237). Briefly: NVS_ENZ_hMMP7: NovaScreen (NVS) Enzymatic Assay for human Matrix Metalloproteinase-7 (MMP7) (AID 2283183). The essentials:
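Compounds first tested at 25 uM in duplicate, then at up to 50 uM in concentration series if active. Protease activity measured by fluorescence intensity 1 h after dosing, with fitting relative to DMSO.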

The target of assay [6] is human Matrix Metalloproteinase-3 (MMP3), MMP3 (gene 4314) (UniProt P08254). Nature of the assay: NVS_ENZ_hMMP3: NovaScreen (NVS) Enzymatic Assay for human Matrix Metalloproteinase-3 (MMP3) (AID 2283185). The essentials: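 Fluorescent substrate turnover by recombinant MMP3 read after 1 h, signal loss scored against DMSO. Compounds first run in duplicate at 25 uM single dose, then actives confirmed by concentration series.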

Assay [7] has as its target human Mitogen-Activated Protein Kinase 1 (MAPK 1), MAPK1 (gene 5594) (UniProt P28482). Briefly: NVS_ENZ_hMAPK1: NovaScreen (NVS) Enzymatic Assay for human Mitogen-Activated Protein Kinase 1 (MAPK 1) (AID 2283175). The protocol:
as §1, with “NVS_ENZ_hMAPK1” for “NVS_ENZ_hMAPKAPK2”, “plate.NVS_ENZ_hMAPK1” for “plate.NVS_ENZ_hMAPKAPK2”, “NVS_ENZ_hMAPK1,” for “NVS_ENZ_hMAPKAPK2,”, “MAPK1.” for “MAPKAPK2.”, “kinase. […]” for “kinase.”

In assay [8] the target is human MET Proto-Oncogene, Receptor Tyrosine Kinase (MET), MET (gene 4233) (UniProt P08581). Nature of the assay: NVS_ENZ_hMet: NovaScreen (NVS) Enzymatic Assay for human MET Proto-Oncogene, Receptor Tyrosine Kinase (MET) (AID 2283180). Put shortly:
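Hits from a 25 uM duplicate screen were retested in concentration series up to 50 uM. Enzyme activity was measured by fluorescence after electrophoretic separation of product from substrate, 1 h after compound addition, relative to DMSO.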

For assay [9], the target named is human NIMA (Never In Mitosis Gene A)-Related Kinase 2 (NEK2), NEK2 (gene 4751) (UniProt P51955). Nature of the assay: NVS_ENZ_hNEK2: NovaScreen (NVS) Enzymatic Assay for human NIMA (Never In Mitosis Gene A)-Related Kinase 2 (NEK2) (AID 2283188). The essentials:
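Compounds were first screened in duplicate at 25 uM, with actives followed up in concentration series. Recombinant NEK2 activity, cell-free, was read 1 h after dosing by fluorescence intensity after mobility-shift separation. Signal loss was scored against DMSO.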

Assay [10] has as its target human Matrix Metalloproteinase-9 (MMP9), MMP9 (gene 4318) (UniProt P14780). Briefly: NVS_ENZ_hMMP9: NovaScreen (NVS) Enzymatic Assay for human Matrix Metalloproteinase-9 (MMP9) (AID 2283190).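 Further: cell-free recombinant MMP9 protease activity read by fluorescent substrate signal; active means inhibition seen as loss of fluorescence signal versus DMSO.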 The essentials:
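Extracted enzyme, fluorescent substrate, 1 h post-dose read. Single conc 25 uM in duplicate, then concentration series for actives. Activity = signal loss relative to DMSO negative control.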

Sequence of human MAP Kinase-Activated Protein Kinase 2 (MAPKAPK2), MAPKAPK2 (gene 9261) (P49137 whole entry, looked up): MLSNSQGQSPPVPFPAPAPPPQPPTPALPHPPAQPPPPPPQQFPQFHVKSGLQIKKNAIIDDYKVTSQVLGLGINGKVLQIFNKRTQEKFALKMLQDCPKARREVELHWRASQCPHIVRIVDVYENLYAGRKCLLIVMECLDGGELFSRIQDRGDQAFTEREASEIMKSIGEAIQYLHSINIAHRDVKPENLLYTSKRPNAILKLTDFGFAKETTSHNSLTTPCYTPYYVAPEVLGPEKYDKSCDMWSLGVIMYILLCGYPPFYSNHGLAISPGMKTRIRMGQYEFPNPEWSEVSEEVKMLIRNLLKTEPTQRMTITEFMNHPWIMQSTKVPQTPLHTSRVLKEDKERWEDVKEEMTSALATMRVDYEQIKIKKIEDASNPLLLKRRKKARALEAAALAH
Sequence of human Matrix Metalloproteinase-7 (MMP7), MMP7 (gene 4316) (P09237 whole entry, looked up): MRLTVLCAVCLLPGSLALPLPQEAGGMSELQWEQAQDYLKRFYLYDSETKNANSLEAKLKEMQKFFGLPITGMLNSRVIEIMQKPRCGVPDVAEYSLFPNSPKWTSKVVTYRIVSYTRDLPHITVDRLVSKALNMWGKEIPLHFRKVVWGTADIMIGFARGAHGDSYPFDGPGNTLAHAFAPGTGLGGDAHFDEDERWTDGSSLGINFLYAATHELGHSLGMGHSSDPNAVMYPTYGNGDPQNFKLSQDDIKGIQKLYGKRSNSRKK
Sequence of Mitogen-activated protein kinase 3 (Homo sapiens) (P27361 whole entry, looked up): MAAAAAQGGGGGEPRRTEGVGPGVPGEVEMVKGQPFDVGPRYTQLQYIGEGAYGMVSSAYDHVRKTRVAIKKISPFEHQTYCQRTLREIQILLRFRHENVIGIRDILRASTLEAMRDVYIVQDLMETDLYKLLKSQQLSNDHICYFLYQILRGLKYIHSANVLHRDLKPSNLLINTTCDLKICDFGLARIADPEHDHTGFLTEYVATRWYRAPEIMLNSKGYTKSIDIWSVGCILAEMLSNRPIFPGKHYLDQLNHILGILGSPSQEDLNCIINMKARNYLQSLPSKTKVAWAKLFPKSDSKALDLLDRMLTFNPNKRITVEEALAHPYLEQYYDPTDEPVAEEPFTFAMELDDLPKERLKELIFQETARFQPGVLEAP
Sequence of human Matrix Metalloproteinase-9 (MMP9), MMP9 (gene 4318) (P14780 whole entry, looked up): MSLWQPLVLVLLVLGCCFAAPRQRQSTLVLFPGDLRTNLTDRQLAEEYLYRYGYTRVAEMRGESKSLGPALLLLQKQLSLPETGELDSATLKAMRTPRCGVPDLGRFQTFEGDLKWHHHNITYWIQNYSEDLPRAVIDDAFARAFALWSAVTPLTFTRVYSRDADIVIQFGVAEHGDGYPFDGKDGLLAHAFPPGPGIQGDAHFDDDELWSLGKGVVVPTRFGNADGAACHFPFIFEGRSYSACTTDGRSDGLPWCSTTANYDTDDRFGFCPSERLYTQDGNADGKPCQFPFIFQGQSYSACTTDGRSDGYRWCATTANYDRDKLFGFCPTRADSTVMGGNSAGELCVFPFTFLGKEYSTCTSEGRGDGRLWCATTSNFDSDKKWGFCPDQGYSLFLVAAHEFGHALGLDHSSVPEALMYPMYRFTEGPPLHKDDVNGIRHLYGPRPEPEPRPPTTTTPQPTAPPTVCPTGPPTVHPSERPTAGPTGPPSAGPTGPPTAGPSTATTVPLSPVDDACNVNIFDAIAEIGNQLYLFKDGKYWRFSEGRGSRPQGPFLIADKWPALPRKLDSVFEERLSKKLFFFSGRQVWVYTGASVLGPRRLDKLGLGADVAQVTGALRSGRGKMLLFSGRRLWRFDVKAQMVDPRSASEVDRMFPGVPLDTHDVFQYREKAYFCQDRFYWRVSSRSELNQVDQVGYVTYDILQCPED
Sequence of human Matrix Metalloproteinase-2 (MMP2), MMP2 (gene 4313) (P08253 whole entry, looked up): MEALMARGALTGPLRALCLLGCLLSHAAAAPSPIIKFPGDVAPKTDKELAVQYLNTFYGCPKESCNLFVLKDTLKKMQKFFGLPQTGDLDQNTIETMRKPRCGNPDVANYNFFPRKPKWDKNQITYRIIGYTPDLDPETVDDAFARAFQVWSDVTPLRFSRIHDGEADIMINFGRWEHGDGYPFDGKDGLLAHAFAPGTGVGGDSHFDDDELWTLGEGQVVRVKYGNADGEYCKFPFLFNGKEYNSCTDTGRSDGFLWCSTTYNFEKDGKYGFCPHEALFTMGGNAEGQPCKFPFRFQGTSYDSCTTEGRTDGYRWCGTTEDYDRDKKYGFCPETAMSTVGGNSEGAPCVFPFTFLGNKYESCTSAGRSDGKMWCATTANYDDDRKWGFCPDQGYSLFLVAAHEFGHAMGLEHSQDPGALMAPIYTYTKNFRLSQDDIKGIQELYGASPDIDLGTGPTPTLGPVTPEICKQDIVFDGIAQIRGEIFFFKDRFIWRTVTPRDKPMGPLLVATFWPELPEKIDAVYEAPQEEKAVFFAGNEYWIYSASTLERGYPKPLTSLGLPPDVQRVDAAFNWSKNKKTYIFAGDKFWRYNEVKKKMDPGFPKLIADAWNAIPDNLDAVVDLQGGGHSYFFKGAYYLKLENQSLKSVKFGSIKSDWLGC
Sequence of human NIMA (Never In Mitosis Gene A)-Related Kinase 2 (NEK2), NEK2 (gene 4751) (P51955 whole entry, looked up): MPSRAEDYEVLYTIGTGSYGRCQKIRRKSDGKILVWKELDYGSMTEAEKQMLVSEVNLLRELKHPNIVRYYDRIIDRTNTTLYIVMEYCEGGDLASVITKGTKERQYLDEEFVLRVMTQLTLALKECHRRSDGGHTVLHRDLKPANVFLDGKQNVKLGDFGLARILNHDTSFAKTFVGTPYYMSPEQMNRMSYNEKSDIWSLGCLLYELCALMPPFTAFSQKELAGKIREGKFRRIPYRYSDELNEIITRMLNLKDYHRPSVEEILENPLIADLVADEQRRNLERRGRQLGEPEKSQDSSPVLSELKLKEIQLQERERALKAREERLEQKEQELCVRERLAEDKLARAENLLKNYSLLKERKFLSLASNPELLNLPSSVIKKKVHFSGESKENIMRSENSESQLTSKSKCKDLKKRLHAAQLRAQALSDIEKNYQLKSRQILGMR
Sequence of human Mitogen-Activated Protein Kinase 1 (MAPK 1), MAPK1 (gene 5594) (P28482 whole entry, looked up): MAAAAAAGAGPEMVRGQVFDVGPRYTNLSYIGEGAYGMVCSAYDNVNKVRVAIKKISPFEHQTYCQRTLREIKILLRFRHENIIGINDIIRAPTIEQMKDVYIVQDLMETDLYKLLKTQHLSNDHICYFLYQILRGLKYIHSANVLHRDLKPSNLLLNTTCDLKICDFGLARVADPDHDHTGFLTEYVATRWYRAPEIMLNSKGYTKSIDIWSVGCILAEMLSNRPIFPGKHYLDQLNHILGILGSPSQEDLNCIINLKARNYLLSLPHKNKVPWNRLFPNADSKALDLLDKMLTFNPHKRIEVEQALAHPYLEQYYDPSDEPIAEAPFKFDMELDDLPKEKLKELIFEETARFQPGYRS
Sequence of human MET Proto-Oncogene, Receptor Tyrosine Kinase (MET), MET (gene 4233) (P08581 whole entry, looked up): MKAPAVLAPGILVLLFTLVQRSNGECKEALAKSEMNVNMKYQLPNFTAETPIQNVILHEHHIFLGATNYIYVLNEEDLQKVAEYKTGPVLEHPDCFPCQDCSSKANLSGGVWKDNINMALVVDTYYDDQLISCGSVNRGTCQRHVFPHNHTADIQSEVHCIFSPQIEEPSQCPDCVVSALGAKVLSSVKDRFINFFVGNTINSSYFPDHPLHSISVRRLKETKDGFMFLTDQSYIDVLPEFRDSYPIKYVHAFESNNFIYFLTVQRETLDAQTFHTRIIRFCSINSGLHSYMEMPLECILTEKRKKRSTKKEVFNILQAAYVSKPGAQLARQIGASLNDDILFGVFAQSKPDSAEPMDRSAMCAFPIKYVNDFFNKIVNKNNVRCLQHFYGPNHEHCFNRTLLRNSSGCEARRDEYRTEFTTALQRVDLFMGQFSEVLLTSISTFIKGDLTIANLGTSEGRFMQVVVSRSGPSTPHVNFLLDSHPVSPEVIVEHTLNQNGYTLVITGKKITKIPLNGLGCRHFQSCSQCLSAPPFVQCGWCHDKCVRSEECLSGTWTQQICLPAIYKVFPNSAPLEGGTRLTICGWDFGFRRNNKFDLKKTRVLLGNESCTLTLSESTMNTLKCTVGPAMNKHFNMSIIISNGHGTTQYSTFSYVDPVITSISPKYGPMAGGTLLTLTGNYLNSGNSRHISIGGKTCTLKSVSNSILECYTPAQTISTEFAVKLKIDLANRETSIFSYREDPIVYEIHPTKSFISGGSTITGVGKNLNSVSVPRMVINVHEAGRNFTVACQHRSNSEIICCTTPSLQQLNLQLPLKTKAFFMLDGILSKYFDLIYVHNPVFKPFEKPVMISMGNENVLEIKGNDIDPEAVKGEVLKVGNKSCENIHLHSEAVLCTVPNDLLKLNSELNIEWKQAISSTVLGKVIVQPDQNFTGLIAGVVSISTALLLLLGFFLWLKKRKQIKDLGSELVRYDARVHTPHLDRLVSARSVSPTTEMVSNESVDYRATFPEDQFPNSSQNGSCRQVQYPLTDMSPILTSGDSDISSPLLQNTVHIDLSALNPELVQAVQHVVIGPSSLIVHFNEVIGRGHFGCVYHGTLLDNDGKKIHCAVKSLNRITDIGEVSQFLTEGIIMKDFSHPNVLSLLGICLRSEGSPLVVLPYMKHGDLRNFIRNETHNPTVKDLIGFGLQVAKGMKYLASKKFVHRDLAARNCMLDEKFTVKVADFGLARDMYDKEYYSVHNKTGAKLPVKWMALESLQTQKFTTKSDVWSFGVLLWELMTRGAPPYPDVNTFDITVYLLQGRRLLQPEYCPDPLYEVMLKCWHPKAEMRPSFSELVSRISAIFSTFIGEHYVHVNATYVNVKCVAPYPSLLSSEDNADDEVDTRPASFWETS

Turning to `CN=C=S`, the outcome in assay [1] was inactive. As for `Cc1cnc(C2=NC(C)(C(C)C)C(=O)N2)c(C(=O)O)c1` (stereo unspecified), in assay [2], the call was inactive.

A word on the AC50: it is the concentration at which the activity in the assay is half-maximal. As to `CCOC(=O)C(C)OC(=O)c1cc(Oc2ccc(C(F)(F)F)cc2Cl)ccc1[N+](=O)[O-]` (stereo unspecified), in [1], the AC50 was 15.3 µM (active). Further, the call in [3] was inactive. For `CC(C)(C)C(=O)C(Oc1ccc(Cl)cc1)n1cncn1` (stereo unspecified), the compound was called inactive in [4].

Turning to `CS(=O)(=O)c1ccc(C(=O)C2C(=O)CCCC2=O)c([N+](=O)[O-])c1`, the AC50 in [3] is 1.59 µM (active). On to `COC(=O)c1c(C(F)F)nc(C(F)(F)F)c(C2=NCCS2)c1CC(C)C`, for which the compound was called inactive in [5] and in assay [6].

Consider `COC(=O)NS(=O)(=O)c1ccc(N)cc1`, for which the compound was called inactive in [4]. Same read-out and setting: under `N#Cc1c(Cl)cccc1Cl` stands “inactive”. As for `CC(C)=CC1C(C(=O)OCc2coc(Cc3ccccc3)c2)C1(C)C` (stereo unspecified), the AC50 in assay [5] was 6.48 µM (active). In addition, the compound was classed as inactive in assay [3]. For the compound `CCNP(=S)(OC)O/C(C)=C/C(=O)OC(C)C` (stereo unspecified), the outcome in assay [4] was inactive. As to `N#CN=C1SCCN1Cc1ccc(Cl)nc1`, the call in [5] was inactive. As for `CCCC(=NOCC)C1=C(O)CC(CC(C)SCC)CC1=O` (stereo unspecified), the AC50 in assay [7] is 14.1 µM (active). Besides, the result in assay [2] was inactive. As to `CN/C(=N\[N+](=O)[O-])NCc1cnc(Cl)s1`, in assay [8], the AC50 is 22.2 µM (active).

On to `Cn1c(-c2ccccc2)cc(-c2ccccc2)[n+]1C`, for which the compound was classed as inactive in [9]. Take `COP(=S)(OC)SCn1nnc2ccccc2c1=O`: the compound was classed as inactive in assay [4] and in [10].

Regarding `CCN(CC)c1nc(C)cc(OP(=S)(OC)OC)n1`, the outcome in assay [5] and in [10] was inactive. As for `CC(C)C1(C)N=C(c2ncccc2C(=O)O)NC1=O` (stereo unspecified), in assay [7], the call was inactive.

Turning to `COC(=O)N(C(=O)N1CO[C@@]2(C(=O)OC)Cc3cc(Cl)ccc3C2=N1)c1ccc(OC(F)(F)F)cc1`, the AC50 in assay [3] is 9.53 µM (active). Moreover, the compound was called inactive in assay [9]. Take `COC(=O)NC(=S)Nc1ccccc1NC(=S)NC(=O)OC`: in assay [10], the result was inactive. For `CC1(C)C(C=C(Cl)Cl)C1C(=O)OC(C#N)c1cccc(Oc2ccccc2)c1` (stereo unspecified), the AC50 was 11.8 µM (active) in [1], 4.96 µM (active) in assay [3] and 13.4 µM (active) in assay [10]. Regarding `Clc1nc(Cl)nc(Nc2ccccc2Cl)n1`, the compound was called inactive in assay [4], in [2] and in [1]. Moreover, the AC50 in assay [5] was 7.57 µM (active). Consider `CCN(CC)C(=O)C(C)Oc1cccc2ccccc12` (stereo unspecified), for which the compound was called inactive in assay [10].

With `Cc1c(COC(=O)[C@@H]2[C@H](/C=C(\Cl)C(F)(F)F)C2(C)C)cccc1-c1ccccc1`, the outcome in assay [1] was inactive. Take `CCCN(CC)CC1COC2(CCC(C(C)(C)C)CC2)O1` (stereo unspecified): the compound was called inactive in [4].
